Results published in the supplement of paper PMC6555819.

Each sequence was assayed on PPARg:RXRa IVT, anti-PPARg (NR concentration 270 nM, RXRa partner concentration 90 nM) (assay: PBM binding z-score (relative to random genomic background probes); higher = stronger binding; sequences stand for … in GC…GCGATTGACAGCGTAGAATGAAGG).
In short: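 Binding z-scores were set against random background probes. The data came from custom Agilent 4×180K protein-binding microarrays carrying double-stranded probes with 34-nt variable regions, incubated 1 h with ligand-free nuclear receptor dimers. Partner-specific antibodies detected binding, and scanned fluorescence was regression-normalized.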

Sequence	PBM binding z-score
CTGAGTAGGTTACGAGGGGGCATTCAGTGCGAAT	6.11
TCGAGTAGTTTACGGGGGCATTCAGGGATGAAGA	3.22
CTCTGTAGGTTAAGGGGGTCATTCAGTTTGAAAG	6.03
CTATGTAGGTTAAGGGGGGCATTCAGTTTGAAAG	7
CTATGCAGGTTAAGGGGGTCATTCAGTTTGAAAG	5.58
CCGAGTAGGTTACGAGAGGGCATTCAGTGCGAAT	3.37
CTATGTAGGTTAAGGGGGTCGTTCAGTTTGAAAG	7.3
CTATGTCGGTTAAGGGGGTCATTCAGTTTGAAAG	5.96
TCGAGGAGGTTACGGGGGCATTCAGGGATGAAGA	5.82
TCGAGTAGGTTACAGGGGCATTCAGGGATGAAGA	4.1
TCGAGTAGGTTACGGGGGCATTTAGGGATGAAGA	5.8
CTATCTAGGTTAAGGGGGTCATTCAGTTTGAAAG	7.5
CTATGTAGGTTAAGGGGGTCATTCAATTTGAAAG	7.79
CCGAGTTGGTTACGAGGGGGCATTCAGTGCGAAT	1.51
CTATGTATGTTAAGGGGGTCATTCAGTTTGAAAG	5.88
TCGAGTAGGTTACCGGGGCATTCAGGGATGAAGA	4.46
TCTAGTAGGTTACGGGGGCATTCAGGGATGAAGA	7
TCGAGTAGGTTACGGGGCCATTCAGGGATGAAGA	4.63
CCGGGTAGGTTACGAGGGGGCATTCAGTGCGAAT	4.17
TCGAGTAGGTTACGGGGGCATTCAAGGATGAAGA	6
CTAAGTAGGTTAAGGGGGTCATTCAGTTTGAAAG	7.65
TCGAGTAGCTTACGGGGGCATTCAGGGATGAAGA	2.26
